This passage reports inhibition results from ChEMBL document CHEMBL3433997, “St. Jude Leishmania screening dataset” (2016).

Common to all, as to format: functional
Assay [1] has as its target Solute carrier family 2, facilitated glucose transporter member 1 (Homo sapiens) (UniProt P11166). In words: ST_JUDE_LEISH: Cytotoxicity at 2uM final concentration against transgenic Leishmania Mexicana promastigotes LmGLUT1 that are glucose transport deficient and complemented with the human glucose transporter GLUT1. Activity is measured by DNA content using SYBR green in vitro.

Assay [2] addresses Hexose transporter 1 (Plasmodium falciparum) (UniProt O97467). In words: ST_JUDE_LEISH: Cytotoxicity at 2uM final concentration against transgenic Leishmania Mexicana promastigotes LmPfHT that are glucose transport deficient and complemented with the Plasmodium falciparum hexose transporter. Activity is measured by DNA content using SYBR green in vitro.
Assay [3] has as its target Glucose transporter (Leishmania mexicana) (UniProt O61059). As to the kind of experiment: ST_JUDE_LEISH: Cytotoxicity at 2uM final concentration against transgenic Leishmania Mexicana promastigotes LmGT2 that are glucose transport deficient and complemented with the L. Mexicana glucose transporter 2. Activity is measured by DNA content using SYBR green in vitro.

Each structure is given as a SMILES string.

Chain of Solute carrier family 2, facilitated glucose transporter member 1 (Homo sapiens) (P11166 whole entry): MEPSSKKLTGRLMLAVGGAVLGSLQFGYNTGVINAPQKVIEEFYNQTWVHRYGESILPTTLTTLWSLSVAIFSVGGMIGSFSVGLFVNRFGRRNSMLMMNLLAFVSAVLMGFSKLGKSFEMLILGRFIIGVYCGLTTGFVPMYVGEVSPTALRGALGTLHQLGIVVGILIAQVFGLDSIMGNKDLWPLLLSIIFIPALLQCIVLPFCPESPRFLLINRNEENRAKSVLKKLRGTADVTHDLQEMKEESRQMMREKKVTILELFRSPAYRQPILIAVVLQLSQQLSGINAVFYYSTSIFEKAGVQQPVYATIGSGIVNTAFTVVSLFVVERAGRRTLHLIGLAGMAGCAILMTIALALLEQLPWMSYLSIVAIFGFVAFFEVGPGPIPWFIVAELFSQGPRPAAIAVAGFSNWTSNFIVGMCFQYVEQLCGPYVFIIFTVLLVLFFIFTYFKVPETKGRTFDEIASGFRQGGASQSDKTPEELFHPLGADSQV

The term inhibition denotes the relative decrease from the control value, in per cent. Turning to `CC(C)(C)NCC(O)COc1ccc(Cl)cc1C1=NNC(=O)CC1` (configuration not stated), the figures for the inhibition in assay [1], in assay [2] and in assay [3] were 1.53%, 1.45% and 0.82%, respectively.

For `COc1ccc(-c2cccc(NC(=O)c3cccc(Cl)c3)c2)cc1CN(C)CCN(C)C`, the inhibition in assay [1] is 1.29%; in assay [2], 0.75%; in assay [3] it was -1.29%.

In the case of `O=C(/C=C/c1ccc(Cl)c(Cl)c1)NCCCCCCN1CCN(C(=O)Nc2ccc(F)c(Cl)c2)CC1`, the inhibition amounted to 13.8% in assay [1], 11.5% in assay [2] and 14.1% in assay [3].

Take `CC(C)Cn1ncc2c3c(N)nc(N)nc3ccc21`: the inhibition was found to be 4.46% in assay [1], 5.97% in assay [2] and 4.36% in assay [3].

With `CCN1CCN(c2cc(C)c3cc(NC(=O)c4ccc(Br)o4)ccc3n2)CC1`, the inhibition was determined as 6.38% in assay [1], 6.62% in assay [2] and 8.17% in assay [3].

For `CN1CCC(NCc2ccc(-c3cccc(S(=O)(=O)NCCc4ccccn4)c3)cc2)CC1`, the inhibition in assay [1] is 0.27%; in assay [2], -0.63%; in assay [3] it was 1.83%.

Take `O=S(=O)(NCCN1CCCC1)c1ccc(-c2cccc(CNCc3ccc(F)cc3)c2)cc1`: the inhibition in assay [1] was 1.16%; in assay [2] it was 1.09%; in assay [3], -0.22%.

With `O=C(NCc1cccc(C(F)(F)F)c1)C(c1cc2ccccc2o1)N1CCN(C(c2ccccc2)c2ccccc2)CC1` (configuration not stated), the inhibition in assay [1] came to 1.37%; in assay [2], 2.33%; in assay [3], 0.71%.

`COc1cc(CNc2ccc(N3CCCC3)cc2)cc(Cl)c1OC`: the inhibition in assay [1] was -2.15%; in assay [2] it was -4.72%; in assay [3], 1.78%.

`O=C(Nc1ccc(OC2CCN(Cc3ccsc3)CC2)c(Cl)c1)c1cccs1`: the inhibition in assay [1] amounted to 7.63%; in assay [2] it was 2.38%; in assay [3], 2.85%.

On to `CN1CCN(Cc2cc(NC(=O)c3ccc(-c4ccc(Cl)cc4Cl)cc3)ccc2-c2ccccc2)CC1`, for which the inhibition in assay [1] is 6.54%; in assay [2], 2.47%; in assay [3], -0.1%.

As to `COc1ccc(Cn2cncc2CN(CCC(C)C)C(=O)c2ccc(Cl)nc2Cl)cc1`, the inhibition in assay [1] amounted to 2.52%; in assay [2] it was 2.14%; in assay [3], 2.49%.

Take `CCC(C)(C)C1CCc2nc(N)nc(N)c2C1` (configuration not stated): the inhibition in assay [1] turned out to be 67%; in assay [2] it was 71.9%; in assay [3], 56.1%.

For the molecule `COc1ccc2cc(C(c3nnnn3CC3CCCO3)N3CCc4ccccc43)c(=O)[nH]c2c1` (configuration not stated), the figures for the inhibition in assay [1], in assay [2] and in assay [3] were 2.55%, 3.26% and 2.23%, respectively.

For `COc1cc(-c2cc(-c3ccc(S(C)(=O)=O)cc3)cnc2N)ccc1O`, the inhibition in assay [1] was 6.13%; in assay [2], 6.34%; in assay [3], 9.19%.

With `CCOC(=O)C(C(=O)OCC)c1nc(C)ns1`, the inhibition was -1.35% in assay [1], 0.58% in assay [2] and 0.53% in assay [3].

`c1cn(CCCNc2ncc(-c3ccsc3)c(-c3nccs3)n2)cn1`: the inhibition is 11% in assay [1], 10.1% in assay [2] and 9.4% in assay [3].

In the case of `Cc1c(C2CCN(CCCCNC(=O)c3ccc(-c4ccc(C#N)cc4)cc3)CC2)c2ccccc2n1CCO`, the inhibition in assay [1] was determined as 3.84%; in assay [2] it was 0.33%; in assay [3] it was 3.72%.

For the molecule `Cc1cccc2nc(-c3ccc(-c4ccc(NC(=O)Nc5ccc(Cl)c(Cl)c5)cc4)cc3)[nH]c12`, the inhibition stood at 2.18% in assay [1], 1.99% in assay [2] and 1.71% in assay [3].

Turning to `COc1ccc(C(=O)N[C@@H](CC(C)C)C(=O)N[C@H](/C=N/NC(=O)c2ccccc2)CCc2ccccc2)cc1OCCN1CCOCC1`, the inhibition in assay [1] was -0.43%; in assay [2], 3.34%; in assay [3] it was 6.8%.

On to `O=C(c1ccc(-c2cccc(-c3nc4cc(C(F)(F)F)ccc4[nH]3)c2)cc1)N1CCCCC1CN1CCC(O)C1` (configuration not stated), for which the values for the inhibition in assay [1], in assay [2] and in assay [3] were -0.47%, 0.38% and 0.17%, respectively.

As to `CCCCOc1ccccc1C(=O)NCc1csc(-c2ccccc2)n1`, the inhibition in assay [1] is -0.31%; in assay [2], 1.14%; in assay [3], 0.41%.

Take `Cc1c(CNCCCNc2nc3ccncc3[nH]2)sc(Br)c1Br`: the inhibition in assay [1] is 6.56%; in assay [2], -2.83%; in assay [3], 4.11%.

`CCN(CC)CCCC(C)Nc1c2ccccc2nc2ccc3ccccc3c12` (configuration not stated): the values for the inhibition in assay [1], in assay [2] and in assay [3] were 1.95%, 2.89% and 2.22%, respectively.

As for `O=C(NCc1cccc(F)c1)Nc1cccc(-c2ccc(-c3nc4cc(C(F)(F)F)ccc4[nH]3)cc2)c1`, the inhibition in assay [1] was 0.26%; in assay [2], 1.57%; in assay [3], 0.07%.

For the molecule `Nc1nc(-c2ccccn2)nc(-n2nc(-c3cccc(C(F)(F)F)c3)cc2N)n1`, the results for the inhibition in assay [1], in assay [2] and in assay [3] were 3.56%, 2.31% and 1.29%, respectively.

With `CCOc1c(OC)ccc2c1CCN(CCN1CCC(CNC(=O)c3ccc(-c4ccc(C#N)cc4)cc3)CC1)C2`, the inhibition in assay [1] was -1.08%; in assay [2], -0.26%; in assay [3], 1.45%.

As to `CCC(C)(C)c1ccc(OCCCC(=O)Nc2ccc(Cl)c([N+](=O)[O-])c2)c(C(C)(C)CC)c1`, the inhibition in assay [1] turned out to be 0.37%; in assay [2], 0.79%; in assay [3] it was 1.34%.

Take `CCOc1ccc(Nc2nc(N)c3ccccc3n2)cc1`: the figures for the inhibition in assay [1], in assay [2] and in assay [3] were 12.3%, 10.3% and 6.25%, respectively.

Consider `O=S(=O)(c1ccc(Oc2ccccc2)cc1)N(CCC(O)(C(F)(F)F)C(F)(F)F)Cc1cccc(O)c1`, for which the inhibition is -1.44% in assay [1], -3.19% in assay [2] and -4.58% in assay [3].

Turning to `COc1ccccc1CNC(=O)c1ccc(N2CCN(c3ccncc3)CC2)cn1`, the inhibition in assay [1] was determined as 7.32%; in assay [2] it was 2.84%; in assay [3], 1.11%.

Consider `CCCCOc1cc2c(cc1OCC)C(C=Cc1ccc(Cl)cc1Cl)=NCC2`, for which the figures for the inhibition in assay [1], in assay [2] and in assay [3] were 15.5%, 27.9% and 10.2%, respectively.

For `Cc1cc(NCCc2ccccc2)nc(NC(=N)Nc2cccc([N+](=O)[O-])c2)n1`, the inhibition amounted to 11.1% in assay [1], 10.5% in assay [2] and 5.24% in assay [3].

For `COc1ccc(Nc2nc(N/N=C/c3cc(Br)ccc3O)nc(Nc3ccc([N+](=O)[O-])cc3)n2)cc1`, the values for the inhibition in assay [1], in assay [2] and in assay [3] were 0.02%, -2.54% and 1.51%, respectively.

As to `COc1ccc(NC(=O)Nc2cccc(-c3ccncc3)c2)cc1N1CCN(C)CC1`, the inhibition in assay [1] stood at 6.92%; in assay [2], 7.39%; in assay [3] it was 7.22%.

As to `Cc1nc(NCc2ccccc2)cc(Nc2cc(NCc3ccccc3)nc(C)n2)n1`, the inhibition was 4.26% in assay [1], 3.76% in assay [2] and 1.98% in assay [3].

In the case of `COc1ccc2nccc([C@@H](O)CN3CCC(NCC(=O)Nc4cc(F)cc(F)c4)CC3)c2n1`, the inhibition in assay [1] was 37.8%; in assay [2], 47.2%; in assay [3], 58.1%.

For the molecule `COc1ccccc1CNC(=O)C(=O)Nc1c(-c2ccccc2)[nH]c2ccccc12`, the values for the inhibition in assay [1], in assay [2] and in assay [3] were -3.25%, -4.12% and -1.57%, respectively.

With `CC1CNC(c2ccc(NC(=O)Nc3ccc(C4=NC(C)CN4)cc3)cc2)=N1` (configuration not stated), the values for the inhibition in assay [1], in assay [2] and in assay [3] were 4.6%, 5.64% and 3.84%, respectively.

Turning to `Oc1c(C(Nc2nc3ccccc3s2)c2ccccc2)ccc2cccnc12` (configuration not stated), the inhibition was 2.66% in assay [1], 3.92% in assay [2] and -1.54% in assay [3].

With `CN(C)CCNCc1ccc(-c2ccc3c(Nc4ccc(F)cc4Cl)ccnc3c2)o1`, the inhibition in assay [1] is 4.19%; in assay [2] it was 6.24%; in assay [3] it was -0.47%.

`COc1ccc2nccc([C@@H](O)CN3CCC(NC(=O)C(c4cc5ccccc5o4)N4CCN(Cc5ccccc5)CC4)CC3)c2c1` (some centres not stated): the inhibition in assay [1] was determined as 3.8%; in assay [2], 1.35%; in assay [3], 0.77%.

For the molecule `COc1ccc(C(=O)N2CCC3(CC2)C(=O)N(CC(=O)NC2CCCCC2)CN3c2ccccc2)c(OC)c1`, the inhibition came to 3.74% in assay [1], 3.6% in assay [2] and 4.38% in assay [3].

On to `Cc1cccc(NC(=O)c2ccc(C(=O)NC3CCN(CC4CCCCC4)C3)cc2)c1` (configuration not stated), for which the inhibition is 5.04% in assay [1], 3.98% in assay [2] and -1.15% in assay [3].

Turning to `O=C1CCCN1CCCNCc1cccc(-c2ccc(-c3nc4cc(C(F)(F)F)ccc4[nH]3)cc2)c1`, the inhibition came out at 13.5% in assay [1], 13% in assay [2] and 13% in assay [3].

For the molecule `C=CCOc1ccc2ccccc2c1CNCCCCCCNCc1c(OCC=C)ccc2ccccc12`, the inhibition in assay [1] was found to be 4.33%; in assay [2], 5.37%; in assay [3], 1.05%.

`CCNc1cc(C(=O)N[C@@H](Cc2ccccc2)[C@H](O)CNC2CCC(C)(C)C2)cc(N2CCCCS2(=O)=O)c1` (some centres not stated): the inhibition in assay [1] was 2.05%; in assay [2] it was 2.29%; in assay [3], 2.37%.

Turning to `CN1CCN(C(C(=O)NCc2cc(Cl)cc(Cl)c2)c2ccc(Nc3cccc(C(F)(F)F)c3)cc2)CC1` (configuration not stated), the inhibition is 1% in assay [1], -2.61% in assay [2] and -2.02% in assay [3].

With `COc1cccc(COCC(O)CN(CCc2ccccn2)C(=O)c2ccccc2F)c1` (configuration not stated), the values for the inhibition in assay [1], in assay [2] and in assay [3] were 2.13%, 2.79% and 2.65%, respectively.
